HSF1 activator – increases HSF-1 driven luciferase reporter signal; NIH3T3-HGL HSF-1 luciferase reporter, MG132, 8 h; 100% = twice DMSO control signal; activation, % at 9 µM; 300,000 tested, 1.7% active;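 active means mean replicate activation of at least 50% with a set share of replicates each reaching 50%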
HSF1 inhib – HSF1 inhibition | 300,000 tested, 0.77% active | NIH3T3-HGL HSE-luciferase, MG132-induced, luminescence 8 h; hits give low values | AID 2098 | activity change, negative = inhibition, % at 7.5 µM (by protocol);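 active means more than half of replicate wells show activity change below -50%, luminescence cut by over half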;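 further: luciferase reports HSF-1 transcriptional activity via heat shock element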
TROY NFkB inh – inhibitors of TROY-dependent NF-kB signaling. Q293 LMP1-TROYcd NF-kB luciferase reporter, 4 h. inhibition, % at 10 µM. 360,000 tested, 0.98% active. AID 1347056;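 active means compounds whose plate-normalised and pattern-corrected inhibition of the luciferase reporter signal at the single screening dose is 50% or more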
HSP90 inh – inhibitors of HSP90 luciferase refolding in rabbit reticulocyte lysate; luciferase refolding luminescence, 3 h; inhibition, % at 5.6 µM; 290,000 tested, 0.91% active;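 active means inhibition above the screen-wide mean plus 3 SD, computed separately per campaign, cut at about 16% in these data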;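 further: inhibitors lower the luminescence because luciferase stays unfolded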
TWEAK Fn14 block – inhibitors of TWEAK-Fn14 interaction signaling; TWEAK-stimulated Fn14 reporter cells, luciferase luminescence, 8 h; inhibition, % at 10 µM; 360,000 tested, 2% active; AID 1159606; in the data active means inhibition above about 50%
EBV LMP1 NFkB – reduces LMP1-driven NF-kappaB luciferase signal; LMP1-induced NF-kappaB luciferase reporter cells, luminescence; 350,000 tested, 0.69% active; inhibition, % at 12.5 µM; in the data active means inhibition above about 41%
HSP90 inh confirm – confirmation of HSP90 inhibitors; shares compounds with HSP90 inh; rabbit reticulocyte lysate, luciferase refolding luminescence, 3 h; inhibition, % at 5.9 µM; 2,300 tested, 64% active; AID 1846; in the data active means inhibition above about 18%
luciferase ctr – blocks native firefly luciferase in HSP90 counter-screen; 2,300 tested, 48% active; shares compounds with HSP90 inh; AID 1847; purified native firefly luciferase, luminescence; inhibition, % at 5.9 µM;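 active means inhibition above the mean inhibition of all tested sample wells plus 3 SD, cut at about 10% in these data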
Target sequence (P08659 whole entry, looked up): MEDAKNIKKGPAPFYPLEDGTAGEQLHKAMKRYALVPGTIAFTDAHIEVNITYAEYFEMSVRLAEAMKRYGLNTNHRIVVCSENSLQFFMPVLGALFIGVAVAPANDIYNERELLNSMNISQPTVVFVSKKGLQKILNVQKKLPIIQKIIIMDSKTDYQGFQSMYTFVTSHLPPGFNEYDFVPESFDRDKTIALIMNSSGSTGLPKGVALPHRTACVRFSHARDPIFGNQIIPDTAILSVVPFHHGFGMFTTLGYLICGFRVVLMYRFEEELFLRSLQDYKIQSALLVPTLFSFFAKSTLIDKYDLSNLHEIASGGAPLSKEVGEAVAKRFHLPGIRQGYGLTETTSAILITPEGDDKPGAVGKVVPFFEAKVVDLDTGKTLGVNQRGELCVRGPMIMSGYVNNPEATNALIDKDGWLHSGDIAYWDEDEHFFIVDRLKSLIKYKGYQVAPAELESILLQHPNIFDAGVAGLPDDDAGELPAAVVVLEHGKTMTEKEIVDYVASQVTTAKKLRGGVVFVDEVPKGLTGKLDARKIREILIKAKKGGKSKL
Large screens that a line does not name were inactive (follow-up assays come after a bar, where shown). Only some compounds are listed: those with a hit (about 4.7% of all), similar ones and a draw of the others.

O=C(Nc1nnc(-c2ccc3c(c2)CCCC3)o1)c1ccc(Cl)cc1Cl	none
CCC(=O)N1CCC1(C)C(=O)Nc1cccc2cccnc12 (stereo not given)	none (no result: HSF1 activator, HSF1 inhib, HSP90 inh, EBV LMP1 NFkB)
Cc1cnc(NC(=O)C2(C)CCN2C(=O)C(C)C)s1 (stereo not given)	none (no result: HSF1 activator, HSF1 inhib, HSP90 inh, EBV LMP1 NFkB)
C[C@H](CO)N1C[C@H](C)[C@H](CN(C)C(=O)c2ccccc2)OCc2cnnn2CCCC1=O	none (no result: HSF1 activator, HSF1 inhib, HSP90 inh)
c1ccc2c(C3=NNC(=NC4CC4)SC3)c[nH]c2c1	HSF1 activator 157, HSP90 inh 19, TWEAK Fn14 block 78 | HSP90 inh confirm 61 | luciferase ctr 38
c1cc2cc(-c3c(-c4ccc5c(c4)OCO5)noc3-c3ccsc3)ccc2[nH]1	none
Nc1ccc2c(c1)C(=O)c1ccccc1-2	none (no result: HSP90 inh)
COC(=O)c1ccc2nc(-c3ccc4c(c3)OCO4)cn2c1	HSP90 inh 17.5, TWEAK Fn14 block 89.0, EBV LMP1 NFkB 48.2 | HSP90 inh confirm 72.7 | luciferase ctr 65.3
N/C(=N\OC(=O)c1ccc(Cl)cc1)c1ccccn1	TROY NFkB inh 70, HSP90 inh 57, TWEAK Fn14 block 101 | HSP90 inh confirm 20 | luciferase ctr 89
Cc1c(C(=O)O)cccc1-c1ccc(/C=C2/NC(=O)N(c3ccccc3)C2=O)o1	HSP90 inh 33 | HSP90 inh confirm 28 | luciferase ctr inactive
C=CCC[C@H](Cc1ccc(F)cc1)C(=O)OC[C@@H](Cc1c[nH]c2ccccc12)NC(=O)[C@H](CC=C)CC(=O)NCCO	none (no result: HSF1 activator, HSF1 inhib, HSP90 inh)
Nc1ccc(Br)c2cccnc12	HSP90 inh 17.3 | HSP90 inh confirm inactive | luciferase ctr inactive
CCCSc1nc(SCC(=O)NCc2ccccc2)c2c3c(sc2n1)COC(C)(CC)C3 (stereo not given)	HSP90 inh 28 | HSP90 inh confirm inactive | luciferase ctr inactive
Cc1ccc(S(=O)(=O)N2C[C@H]3C(=O)C[C@@H](c4ccccc4)N(S(=O)(=O)c4ccc(C)cc4)[C@H]3C[C@H]2c2cccc(C)c2)cc1	none (no result: HSF1 activator, HSF1 inhib, HSP90 inh, EBV LMP1 NFkB)
CC1(C(=O)Nc2cccc(OC(F)(F)F)c2)Cc2c(-c3cccc(C(N)=O)c3)ccnc2O1 (stereo not given)	none (no result: HSF1 activator, HSF1 inhib, HSP90 inh, EBV LMP1 NFkB)
O=C1N/C(=C\c2nc3ccccc3s2)c2ccccc21	HSP90 inh 21 (no result: TROY NFkB inh, TWEAK Fn14 block, EBV LMP1 NFkB) | HSP90 inh confirm 53 | luciferase ctr 25
CCOc1cc(N2CCOCC2)c(OCC)cc1NC(=O)c1ccc2ncsc2c1	none (no result: HSF1 activator, HSF1 inhib, HSP90 inh)
Nc1ncnc(Nc2ccccc2Oc2ccccc2)n1	none (no result: HSF1 activator, HSF1 inhib, HSP90 inh)
Cc1ccc(O)c(Nc2c3ccccc3nc3ccccc23)c1	HSP90 inh 39 | HSP90 inh confirm inactive | luciferase ctr inactive
CCN(CC)c1ccc(/C=N/Nc2nc3ccccc3[nH]2)c(O)c1	HSF1 activator 169, TROY NFkB inh 55, HSP90 inh 40, TWEAK Fn14 block 53, EBV LMP1 NFkB 55 | HSP90 inh confirm 23 | luciferase ctr inactive
CC1=C(C(=O)N(C)C)CC(CC(=O)NCc2cccc3ccccc23)C(=O)N1Cc1ccc(F)cc1 (stereo not given)	none (no result: HSF1 activator, HSF1 inhib, HSP90 inh, EBV LMP1 NFkB)
Cc1nc(NC(=O)c2ccccc2)sc1-c1csc(Nc2cccc(Cl)c2)n1	HSP90 inh 42 (no result: TROY NFkB inh, TWEAK Fn14 block, EBV LMP1 NFkB) | HSP90 inh confirm 27 | luciferase ctr inactive
C#CCN(C[C@H]1[C@H](OC(=O)Nc2cccs2)[C@H](OC(=O)Nc2cccs2)C[C@H]2C(=O)N(c3ccccc3)C(=O)[C@@H]12)S(=O)(=O)c1ccc(C)cc1	none (no result: HSF1 activator, HSF1 inhib, HSP90 inh)
C=CCn1c(SCC(=O)C(C)(C)C)nnc1-c1cccs1	none
Cc1ccc(F)cc1C(=O)N1CCOCC1c1cc(C(=O)NCc2ccccc2)no1 (stereo not given)	none (no result: HSF1 activator, HSF1 inhib, HSP90 inh, EBV LMP1 NFkB)
COc1ccc(Cl)cc1NC(=O)CCc1nc(-c2ccccc2F)no1	HSF1 activator 68.9, HSP90 inh 27.1 | HSP90 inh confirm inactive | luciferase ctr inactive
C/C(=N\NC(=O)c1cc2ccccc2cc1O)c1cccs1	HSP90 inh 22, TWEAK Fn14 block 53 | HSP90 inh confirm 34 | luciferase ctr 38
c1ccc(CCNc2cc(-c3ccc4ccccc4c3)nc3ccnn23)nc1	none (no result: HSF1 activator, HSF1 inhib, HSP90 inh, EBV LMP1 NFkB)
C/C(=N\NC(=O)c1ccc(N/N=C(\C)c2ccc(O)cc2)cc1)c1ccc(O)cc1	HSP90 inh 26.8 | HSP90 inh confirm inactive | luciferase ctr inactive
O=C(N/N=C/c1c[nH]c2ccccc12)c1cc(-c2ccccc2)n[nH]1	none (no result: HSF1 activator, HSF1 inhib)
CC12CCC(/C(=C/NNc3ccc([N+](=O)[O-])cc3[N+](=O)[O-])C1=O)C2(C)C (stereo not given)	none (no result: HSF1 activator, HSF1 inhib, HSP90 inh)
CCNC(=O)C1(C)CCCN(Cc2cccc3c(OC)cc(C(=O)OCC)cc23)C1 (stereo not given)	none (no result: HSF1 activator, HSF1 inhib, HSP90 inh, EBV LMP1 NFkB)
CCNC(=S)NNC(=S)NCc1ccccc1	none
O=C(CCS(=O)(=O)c1ccc(F)cc1)Nc1nccs1	none (no result: HSF1 activator, HSF1 inhib, HSP90 inh)
Cc1nc(NC(=O)c2ccccc2)sc1-c1csc(Nc2ccc(Cl)cc2)n1	HSP90 inh 37 (no result: TROY NFkB inh, TWEAK Fn14 block, EBV LMP1 NFkB) | HSP90 inh confirm 26 | luciferase ctr inactive
O=C(OCc1ccccc1)N1CCC2CC1c1cc(-c3ccc4c(c3)OCO4)ccc12 (stereo not given)	none (no result: HSF1 activator, HSF1 inhib, HSP90 inh)
COc1ccccc1Nc1nc(-c2sc(NC(=O)c3ccco3)nc2C)cs1	none
CCCCC(=O)Nc1nc(C)c(-c2csc(Nc3ccccc3OC)n2)s1	none
COc1ccccc1-c1cccc(-c2nc(C(=O)Nc3nccs3)cc3c2[C@H](CCO)N(C(C)=O)C3)c1	none (no result: HSF1 activator, HSF1 inhib, HSP90 inh, EBV LMP1 NFkB)
Cc1ccccc1Nc1nc(-c2sc(NC(=O)c3ccc([N+](=O)[O-])cc3)nc2C)cs1	HSP90 inh 79 (no result: TROY NFkB inh, TWEAK Fn14 block, EBV LMP1 NFkB) | HSP90 inh confirm 53 | luciferase ctr inactive
CC/C(=N\Nc1nncc2ccccc12)c1ccc(F)cc1	HSP90 inh 17 | HSP90 inh confirm inactive | luciferase ctr inactive
Oc1c(C=Nc2cccnc2)sc2ccccc12	HSP90 inh 23.2 | HSP90 inh confirm 16.4 | luciferase ctr 17.8
c1ccc(-c2cn3c(n2)-c2ccccc2C3)cc1	HSP90 inh 18.2, TWEAK Fn14 block 72.1 | HSP90 inh confirm 51.3 | luciferase ctr 41.6
O=c1c2ccccc2cnn1Cc1nnc(-c2cccs2)o1	HSP90 inh 19.4 | HSP90 inh confirm inactive | luciferase ctr inactive
C(=N\Nc1nc2ccccc2[nH]1)/c1ccccn1	TROY NFkB inh 82, HSP90 inh 79, TWEAK Fn14 block 100 | HSP90 inh confirm 88 | luciferase ctr 85
COc1cccc(C2=CC(=O)C(C(C)(C)C)N2C(C)(C)C)c1 (stereo not given)	none (no result: HSF1 activator, HSF1 inhib, HSP90 inh)
Clc1ccccc1/C=C/c1nc(-c2ccccn2)no1	TROY NFkB inh 77, HSP90 inh 64, TWEAK Fn14 block 102, EBV LMP1 NFkB 73 | HSP90 inh confirm 86 | luciferase ctr 83
C(=N\Nc1ccc2ccccc2n1)/c1ccc2c(c1)OCCO2	HSF1 inhib -80, TROY NFkB inh 88, HSP90 inh 68, TWEAK Fn14 block 101, EBV LMP1 NFkB 61 | HSP90 inh confirm 93 | luciferase ctr 92
CCCc1nc2c3ccccc3ccn2c1CC(C)(C)C	none (no result: HSF1 activator, HSF1 inhib, HSP90 inh, EBV LMP1 NFkB)
CCOc1ccc(-c2nc(CN3CCCC(C(=O)N4CCOCC4)C3)c(C)o2)cc1 (stereo not given)	HSP90 inh 18 | HSP90 inh confirm 24 | luciferase ctr inactive
CN(C)c1ccc(CNC(=O)/C=C/[C@H]2O[C@@H](n3ccc(=O)[nH]c3=O)[C@H](O)[C@@H]2O)cc1	none (no result: HSF1 activator, HSF1 inhib, HSP90 inh, EBV LMP1 NFkB)
COCCNC(=O)c1cc2c(c(-c3cccc(-c4cc5ccccc5o4)c3)n1)[C@@H](CCO)N(S(=O)C(C)(C)C)C2 (stereo not given in full)	none (no result: HSF1 activator, HSF1 inhib, HSP90 inh, EBV LMP1 NFkB)
COc1cccc(C(=O)c2ccccc2C(=O)O)c1	none (no result: HSF1 activator, HSF1 inhib, HSP90 inh, EBV LMP1 NFkB)
COc1cc(OC)cc(C(=O)NNc2nc3cc4c(cc3s2)OCO4)c1	none
CCOC(=O)c1cn2nc(N3CCCCC3)ccc2n1	TROY NFkB inh 70.9, HSP90 inh 39.1, TWEAK Fn14 block 89.2, EBV LMP1 NFkB 59.0 | HSP90 inh confirm 72.0 | luciferase ctr 58.9
Fc1cccc(/C=N/Nc2nncc3ccccc23)c1	HSP90 inh 29 | HSP90 inh confirm 51 | luciferase ctr 41
C=CCn1c(C)cc(C(=O)COC(=O)[C@@H](NC(=O)c2ccccc2Cl)C(C)C)c1C	HSF1 inhib -61, HSP90 inh 27, TWEAK Fn14 block 54 | HSP90 inh confirm 54 | luciferase ctr 43

Assay outcomes as filed in PubChem.
